Experimental data reported in the supplement of paper PMC8728848.
This is one part of a sample in which the strongest signals are shown more often than they occur.

B1: PEB1 (Campylobacter jejuni), Q0P9X8 (protein)
chain: MVFRKSLLKLAVFALGACVAFSNANAAEGKLESIKSKGQLIVGVKNDVPHYALLDQATGEIKGFEVDVAKLLAKSILGDDKKIKLVAVNAKTRGPLLDNGSVDAVIATFTITPERKRIYNFSEPYYQDAIGLLVLKEKKYKSLADMKGANIGVAQAATTKKAIGEAAKKIGIDVKFSEFPDYPSIKAALDAKRVDAFSVDKSILLGYVDDKSEILPDSFEPQSYGIVTKKDDPAFAKYVDDFVKEHKNEIDALAKKWGL
B2: CBM32-5 (Clostridium perfringens) (protein)
chain: MGSSHHHHHHSSGLVPRGSHMASALPQGNMKATATSEHPDVGNEGLAKFAIDGKENTIWHTKYNPVEELPQSITLELGGSYEINKFTYLPRSGAKNGNITKYELHVSEDGNNFRKISEGNWDDSGSLKTLKFNSTKATHVKLVALEGVGGFASAAELNVFA

Assays:
Assay in all cases: glycan array binding signal (z-score within array); higher = stronger binding
Conditions in all cases: glycan notation: IUPAC condensed, linker removed
[1] = target: Neu5Ac(a2-6)Gal(b1-4)GlcNAc(b1-2)Man(a1-6)Man(b1-4)GlcNAc(b1-4)GlcNAc
How it was run: (§1)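 Arrays were curated from the Consortium for Functional Glycomics database, 3228 in total, and kept only where the protein sequence was available. Binding is expressed as a within-array Z-score. This score was averaged across arrays of the same protein sequence at different concentrations or buffers and across linkers, and negative values can be read as non-binding.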

[2] = target: Neu5Ac9Ac(a2-3)Gal(b1-3)GlcNAc
How it was run: as §1

[3] = target: Neu5Gc(a2-3)Gal(b1-3)[Fuc(a1-4)]GlcNAc
How it was run: as §1

[4] = target: Neu5Gc(a2-6)Gal(b1-4)GlcNAc
How it was run: as §1

Fuc(a1-2)Gal(b1-4)Glc6S = target: Fuc(a1-2)Gal(b1-4)Glc6S
How it was run: as §1

[5] = target: Fuc(a1-2)[GalNAc(a1-3)]Gal(b1-4)[Fuc(a1-3)]GlcNAc
How it was run: as §1

[6] = target: Fuc(a1-2)[GalNAc(a1-4)]Gal(b1-4)GlcNAc
How it was run: as §1

[7] = target: Fuc(a1-2)[GalNAc(b1-3)]Gal
How it was run: as §1

Gal(a1-3)Gal = target: Gal(a1-3)Gal
How it was run: as §1

Gal(a1-3)Gal(b1-4)Glc = target: Gal(a1-3)Gal(b1-4)Glc
How it was run: as §1

Gal(a1-4)Gal(b1-4)GlcNAc = target: Gal(a1-4)Gal(b1-4)GlcNAc
How it was run: as §1

[8] = target: Gal(b1-3)[Fuc(a1-4)]GlcNAc(b1-3)Gal(b1-4)GlcNAc
How it was run: as §1

[9] = target: Gal(b1-3)[Fuc(a1-4)]GlcNAc(b1-3)Gal(b1-4)[Fuc(a1-3)]GlcNAc
How it was run: as §1

[10] = target: Gal(b1-4)GlcNAc(a1-6)Gal(b1-4)GlcNAc
How it was run: as §1

[11] = target: Gal(b1-4)GlcNAc(b1-3)Gal(b1-4)[Fuc(a1-3)]GlcNAc(b1-3)Gal(b1-4)[Fuc(a1-3)]GlcNAc
How it was run: as §1

[12] = target: Gal(b1-4)GlcNAc(b1-3)GalNAc
How it was run: as §1

[13] = target: Gal(b1-4)GlcNAc(b1-3)[Gal(b1-4)GlcNAc(b1-6)]Gal(b1-4)GlcNAc
How it was run: as §1

[14] = target: Gal(b1-4)GlcNAc(b1-6)Gal(b1-4)GlcNAc
How it was run: as §1

GalNAc(a1-3)Gal = target: GalNAc(a1-3)Gal
How it was run: as §1

GalNAc(b1-3)Gal = target: GalNAc(b1-3)Gal
How it was run: as §1

[15] = target: GalNAc(b1-3)Gal(a1-4)Gal(b1-4)GlcNAc
How it was run: as §1

GalNAc(b1-3)GalNAc = target: GalNAc(b1-3)GalNAc
How it was run: as §1

[16] = target: GlcNAc(b1-3)Gal(b1-4)GlcNAc
How it was run: as §1

[17] = target: Man(a1-2)Man(a1-2)Man(a1-6)[Man(a1-3)]Man
How it was run: as §1

Man(a1-2)Man(a1-3)Man = target: Man(a1-2)Man(a1-3)Man
How it was run: as §1

[18] = target: Man(a1-2)Man(a1-3)[Man(a1-6)]Man(a1-6)[Man(a1-2)Man(a1-3)]Man(b1-4)GlcNAc(b1-4)GlcNAc
How it was run: as §1

[19] = target: Neu5Ac(a2-3)Gal(b1-3)[Fuc(a1-4)]GlcNAc
How it was run: as §1

[20] = target: Neu5Ac(a2-3)Gal6S(b1-4)GlcNAc
How it was run: as §1

[21] = target: Neu5Ac(a2-3)GalNAc(b1-4)GlcNAc
How it was run: as §1

[22] = target: Neu5Ac(a2-6)Gal(b1-4)GlcNAc6S
How it was run: as §1

[23] = target: Neu5Ac(a2-8)Neu5Ac(a2-8)Neu5Ac(a2-8)Neu5Ac(a2-3)[GalNAc(b1-4)]Gal(b1-4)Glc
How it was run: as §1

Binder	glycan array binding signal (z-score) [1]	glycan array binding signal (z-score) [2]	glycan array binding signal (z-score) [3]	glycan array binding signal (z-score) [4]	glycan array binding signal (z-score) (Fuc(a1-2)Gal(b1-4)Glc6S)	glycan array binding signal (z-score) [5]	glycan array binding signal (z-score) [6]	glycan array binding signal (z-score) [7]	glycan array binding signal (z-score) (Gal(a1-3)Gal)	glycan array binding signal (z-score) (Gal(a1-3)Gal(b1-4)Glc)	glycan array binding signal (z-score) (Gal(a1-4)Gal(b1-4)GlcNAc)	glycan array binding signal (z-score) [8]	glycan array binding signal (z-score) [9]	glycan array binding signal (z-score) [10]	glycan array binding signal (z-score) [11]	glycan array binding signal (z-score) [12]	glycan array binding signal (z-score) [13]	glycan array binding signal (z-score) [14]	glycan array binding signal (z-score) (GalNAc(a1-3)Gal)	glycan array binding signal (z-score) (GalNAc(b1-3)Gal)	glycan array binding signal (z-score) [15]	glycan array binding signal (z-score) (GalNAc(b1-3)GalNAc)	glycan array binding signal (z-score) [16]	glycan array binding signal (z-score) [17]	glycan array binding signal (z-score) (Man(a1-2)Man(a1-3)Man)	glycan array binding signal (z-score) [18]	glycan array binding signal (z-score) [19]	glycan array binding signal (z-score) [20]	glycan array binding signal (z-score) [21]	glycan array binding signal (z-score) [22]	glycan array binding signal (z-score) [23]
B1	1.09	-0.504	-0.646	0.988																											
B2					-0.037	-0.639	9.74	6.11	-0.718	2.12	0.124	-0.65	-0.543	0.343	-0.59	0.285	3.1	0.749	2.91	4.11	1.22	0.845	-0.249	-0.584	-0.091	-0.536	-0.236	-0.395	-0.526	-0.183	-0.621
